Drawing on ChEMBL document CHEMBL4513216, “Probing the Open Global Health Chemical Diversity Library for Multistage-Active Starting Points for Next-Generation Antimalarials” (ACS Infect Dis, 2020), this text covers INHIBITION for 52 compounds.

In all, about 68,000 compounds went through this assay and about 2,700 (4%) showed an effect of 50% or more. The sample holds strong results, similar compounds and a random draw of the others, so the mix is not that of the screen.

The assay concerns Plasmodium berghei. The experiment in a line: Screen against P. berghei liver stage (PbLuc), transformed with Luciferase, at 2uM. In kind it is functional, HepG2. Particulars: tested at 2 uM.
In the case of `CC1(C)CN(CCC(=O)NCc2cccc(Cl)c2)CC[C@]1(C)O`, the INHIBITION is -70.63%.

Turning to `CC(C)(C)NS(=O)(=O)c1ccc(NC(=O)C2CC2)cc1`, the INHIBITION is recorded as 17.2%. Turning to `Cc1nnc(SCC(=O)NCc2ccc3c(c2)CCC(=O)N3)n1C`, the INHIBITION is recorded as 26.03%.

Turning to `Cc1c[nH]nc1C1CCN(S(=O)(=O)N(C)C)CC1`, the INHIBITION was determined as 20.73%. The same measure for `CCCN1CCC(c2cc(CCOc3ccc(C(F)(F)F)cc3)[nH]n2)C1` (configuration not stated): 27.53%; for `Cc1cc(CN2CCN(CC3CC3)[C@@H]3CS(=O)(=O)C[C@@H]32)cc(C)c1O`: 25.45%. The same measure for `CC(C)CN1CCN(C(=O)c2[nH]nnc2Nc2ccccc2F)CC1`: -19.92%; for `CCO[C@H]1CO[C@@]2(CCCN(S(=O)(=O)c3ccccc3)C2)C1`: -89.74%; for `COCCC(=O)N1C[C@@H](c2ccccc2F)[C@@]2(CCCC(=O)N2)C1`: -6.19%. `CC(NCc1ccc(-c2ccc(F)cc2)o1)c1nnc2n1CCC2` (configuration not stated): the INHIBITION is -40.26%.

For `CC(C)c1cc(C(=O)NC2CCN(CC(N)=O)CC2)nn1C(C)(C)C`, the INHIBITION came to 0.79%. For `CC(C)CN1CCC2(C=C(C(=O)NC3CC3)c3ccccc32)CC1`, the INHIBITION was -14.63%.

`CCC(CC)C(=O)N1CCOC2(COCCN(CC(=O)NC)C2)C1` (configuration not stated): the INHIBITION stood at 48.52%. Then `CC(c1cn2ncsc2n1)n1cc2[nH]cccc-2c1=O` (configuration not stated), with 30.09%; and `Cc1cccnc1NC(=O)N(CCO)Cc1ccsc1`, with 36.95%. Regarding `O=C1CC[C@@H](C(=O)N2CCc3[nH]nc(COc4cccc(Cl)c4)c3C2)N1`, the INHIBITION is 51.85%. For the compound `Cc1ccc(NCc2ncc(C(C)(C)C)o2)c(Cl)c1`, the INHIBITION was -32.82%.

With `Cc1cc(C)n(CC2CCCN2C(=O)c2cccc3c2OCO3)n1` (configuration not stated), the INHIBITION was -72.55%.

`Cc1ccc(N2CCOC(C)(C(=O)N(C)C)C2)nn1` (configuration not stated): the INHIBITION is given as 39.07%. Regarding `O=C(CSC1CCCC1)N1CCN(c2ccc(-n3cncn3)nn2)CC1`, the INHIBITION is listed as 15.96%.

In the case of `CC(NCC1CCN(CCO)CC1)c1ccc(F)c(Cl)c1` (configuration not stated), the INHIBITION is listed as -111.19%. Take `COc1cc(C)c(CN2CCC3(CC2)C(C(=O)O)CC(=O)N3C)cc1C` (configuration not stated): the INHIBITION turned out to be 1.82%. The same measure for `CC(C)CC(O)C1CCN(C(=O)c2coc(CN3CCOCC3)c2)CC1` (configuration not stated): 13.19%; for `O=C(Cc1ccc2c(c1)CCO2)N1CCN(c2nccs2)CC1`: -11.34%; for `Cc1cccc(C(=O)NC2CCN(c3cnn(C)c3)C2=O)n1` (configuration not stated): 1.22%. With `CCc1ccc(CCNc2ncnc3c2CCN(C(=O)C2CC2)C3)cc1`, the INHIBITION was 55.66%. The same measure for `CCC(NC(=O)c1cc(NC(C)=O)ccc1Cl)c1cc(C)ccn1` (configuration not stated): 57.75%. Then `O=C(Cc1ccc(CO)cc1)N1CCN(c2ccccc2Cl)C(=O)C1`, with 47.76%; and `COCc1cccc(S(=O)(=O)Nc2ncc(C)s2)c1`, with -2.19%; and `O=C(NCc1cc(C2CC2)n(C2CCCC2)n1)C1CC1`, with 14.47%. As for `Cc1cc(NC(=O)Cn2nc(C)c(C#N)c2N)ccc1Br`, the INHIBITION stood at 55.86%.

With `CCOC(=O)CSc1ccc(-c2nc(C)no2)cn1`, the INHIBITION is given as 70.75%. As for `COc1ccc(Br)c(C(=O)NCC2CC2)c1`, the INHIBITION is 9.21%.

With `CC(NC(=O)C1CCN(S(N)(=O)=O)CC1)c1cccc(OC(F)F)c1` (configuration not stated), the INHIBITION came out at 1.42%.

With `NS(=O)(=O)N1CCC(C(=O)Nc2cccc(OC(F)F)c2)CC1`, the INHIBITION is given as 50.98%. Turning to `O=C(Nc1cccc(OC(F)F)c1)C1CN(S(=O)(=O)C2CC2)C1`, the INHIBITION stood at 21%. Then `CN(C)C[C@@H]1C[C@@H]2CN(C(=O)c3ccoc3)CC[C@@H]2N1CC1CC1`, with -72.76%; and `C=Cc1ccc(C(=O)N2CCCC(Nc3ccccc3)C2)cc1` (configuration not stated), with 43.86%; and `CCN(C)S(=O)(=O)N1CCC(C(O)c2ccc(Cl)cc2)CC1` (configuration not stated), with -11.41%. Regarding `CN(C)S(=O)(=O)N1CCC(C(O)c2ccc(Cl)cc2)CC1` (configuration not stated), the INHIBITION was found to be 24.36%. The same measure for `CCN(C)S(=O)(=O)N1CCC(C(O)c2ccc(F)cc2)CC1` (configuration not stated): 52.98%; for `CCCn1nc2c(cc1=O)CN(Cc1nnc(C3CC3)o1)CC2`: -7.73%. For `Cc1ncsc1CCN(C)C(=O)CN1CCOC1=O`, the INHIBITION is on record as 29.13%. The same measure for `c1cc(CN2CC[C@H]3O[C@@H](COCC4CCOCC4)CC[C@H]32)ccn1`: -5.17%; for `Cc1nc2ccccc2n1CCNCc1cccc(C#N)c1`: -5.59%.

Take `Cc1nc2ccccc2n1CCNCc1cccc(O)c1`: the INHIBITION is on record as 54.47%. Then `COc1ccc(CNCCn2c(C)nc3ccccc32)cc1O`, with -92.51%; and `CSc1nsc(NC(=O)c2cc(C3CC3)nn2C)n1`, with -11.3%. As to `O[C@]12CCNC[C@H]1CN(c1ccnc3ccccc13)CC2`, the INHIBITION is listed as 16.35%. Then `OC[C@H]1CN(Cc2c(Cl)cncc2Cl)C[C@H]1CN1CCOCC1`, with 14.13%; and `OC[C@H]1CN(Cc2c(Cl)cncc2Cl)C[C@H]1CN1CCCCCC1`, with -34.9%; and `OC[C@H]1CN(Cc2c(Cl)cncc2Cl)C[C@H]1CN1CCCC1`, with 72.91%.
